NCOA2 inhibitor: inhibits human steroid receptor coactivator 2. HEK293 GAL4-SRC2 luciferase reporter, luminescence. inhibition, % at 9 µM. 370,000 tested, 0.17% active;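 active = inhibition above the mean inhibition of all tested compounds plus 3 SD, set per campaign, cut at about 52% in these data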
NR5A2 inv ag: NR5A2 inverse agonism in reporter assay. O00482. HEK293T StAR-luciferase reporter, LRH-1 transfected, 24 h. inhibition, % at 3.6 µM. 360,000 tested, 0.13% active;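 active = inhibition above the mean inhibition of all tested compounds plus 3 SD, cut at about 73% in these data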
Gli-Sufu antag: blocks Gli-Sufu signaling in a luciferase reporter; Sufu-KO-LIGHT fibroblasts, Gli luciferase reporter luminescence; inhibition, % at 5 µM; 340,000 tested, 0.74% active; AID 588413;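 active = inhibition above about 55%, limit read from the data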
NCOA1 inh: human NCOA1 inhibition. HEK293 GAL4-SRC1 luciferase reporter, luminescence. inhibition, % at 3.6 µM. 360,000 tested, 0.12% active. Q15788;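 active = inhibition above the campaign mean plus 3 SD, with each screening campaign given its own cutoff, cut at about 60% in these data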
COUP-TFII inh: NR2F2 (human) inhibition, primary screen. P24468. HEK293T NGFI-A luciferase reporter, luminescence. inhibition, % at 8.6 µM. 370,000 tested, 0.7% active. AID 686940;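 active = inhibition above a per-plate cutoff, mean inhibition of test wells between control levels plus 3 SD, cut at about 38% in these data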;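 also: cells cotransfected with COUP-TFII expression vector driving the NGFI-A reporter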
SRC3 inh: inhibitors of human steroid receptor coactivator 3 (SRC3) | 360,000 tested, 0.17% active | inhibition, % at 3.6 µM | HEK293 GAL4-SRC3 luciferase reporter, luminescence | AID 588352;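 active = inhibition above a per-campaign cutoff, the mean of all compounds plus 3 SD, cut at about 60% in these data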;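 also: higher means less SRC3-driven luciferase light from the GAL4 reporter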
Numbers stand for hits; 0 = inactive; - = no result shown; ! = a repeat was not active. Shown are actives, neighbours in structure and some others; about 1.2% of the full set was active somewhere.

SMILES | NCOA2 inhibitor | NR5A2 inv ag | Gli-Sufu antag | NCOA1 inh | COUP-TFII inh | SRC3 inh
Oc1c(CN2CCN(c3ccccn3)CC2)cc(Cl)c2cccnc12 | - | 0 | 70.6 | 0 | - | 0
CC(=O)C1=C(c2ccc(Br)cc2)C(=O)c2ccccc2C1=O | 70.3 | 85.1 | 0 | 90.8 | 71.3 | 91.7
O=C(N1CCc2ccccc2C1)n1cc(C(O)(c2ccccc2)c2ccccc2)nn1 | - | - | - | - | 0 | -
Clc1cccc(OCCCN2CCCC2)c1Cl | 0 | 0 | 0 | 0 | 0 | 0
CC(C)(C)OC(=O)NCCCC[C@@H](C(=O)NCCCCCCCCCCC(=O)N1CCN(C(=O)OC(C)(C)C)CC1)n1cc(CCCC(=O)O)nn1 | 0 | 0 | 0 | 0 | 0 | 0
O=C(Nc1ccc([N+](=O)[O-])cc1)Nc1nc(-c2ccc(Cl)s2)cs1 | 0 | 0 | 60.5 | 0 | 0 | 0
O=C(CN1C(=O)c2cccc3cccc1c23)N1CCN(c2ccc(F)cc2)CC1 | 0 | 0 | 0 | 0 | 0 | 0
COc1ccc(-c2cc(-c3nc4ccccn4c3NCc3ccccc3)ccc2OC)cc1 | 90.7 | 91.2 | 89.6 | 0 | 101.0 | 63.7
CC1=C(/C=C/C(C)=C/C=C/C(C)=C/C(=O)Nc2ccc(O)cc2)C(C)(C)CCC1 | 0 | 0 | 69.9! | 0 | 0 | 0
CCCN(CC)c1ncnc2[nH]ncc12 | 54.8 | 0 | 0 | 65.0 | 0 | 65.0
CCC(=O)N(C1=C(NC)C(=O)c2ccccc2C1=O)C(C)C | 0 | 0 | 0 | 0 | 0 | 0
COc1ccc2[nH]c3c(c2c1)CCN[C@]31C(=O)N(Cc2cn(Cc3ccccc3)nn2)c2ccccc21 | 0 | - | - | - | 0 | -
COc1ccc(C(=O)Nc2nc3ccccc3s2)c(OC)c1 | 93 | 93 | 88 | 89 | 99 | 91
Cc1ccc(O)c(N=Nc2nccs2)c1 | 0 | 83 | 0 | 73 | 0 | 64
O=S1(=O)N[C@@H](Cc2ccccc2)COc2cc(NC3CC3)ccc21 | 0 | - | - | - | 0 | -
Cc1cc(Br)c2nc(-c3ccc(F)cc3)c(Cc3cccc(Cl)c3)n2c1 | 0 | - | - | - | 0 | -
COc1cc(/C=C2\SC(=S)N(CCC(=O)NC3CCCC3)C2=O)cc(OC)c1OC | 0 | 0 | 0 | 0 | 0 | 0
CC(C)c1ccc(NC(=O)OC2CCC23CCC(c2ccccc2)CC3)cc1 (stereo not drawn) | - | - | - | - | 0 | -
S=C1Cc2ccccc2N1 | 67.5 | 0 | 0 | 0 | 60.4 | 0
CCC(C)Sc1cc(-c2nc3ccc(C)cn3c2NCc2ccccc2)ccc1OC (stereo not drawn) | 0 | 0 | 66.5 | 0 | 0 | 0
COc1cc(NS(=O)(=O)c2ccc(C)cc2)c2ncccc2c1 | 0 | 0 | 88 | 0 | 0 | 0
COc1ccc(CNc2ncc(-c3ccc(F)cc3)n2C)c2ccccc12 | 82 | 0 | 56 | 0 | 0 | 0
Cc1ccc(CSc2nnc(-c3ccccc3)n2Cc2ccco2)cc1 | 0 | - | - | - | 0 | -
CCN(CC)CCNC(=O)c1ccc2c(=O)n(C3CCCC3)c(=S)[nH]c2c1 | 0 | 0 | 71 | 0 | 0 | 0
COc1cc(Nc2nc(-c3ccccc3)c3cc(C)ccc3n2)cc(OC)c1OC | 93.1 | 0 | 0 | 0 | 0 | 0
SMILES | NCOA2 inhibitor | NR5A2 inv ag | Gli-Sufu antag | NCOA1 inh | COUP-TFII inh | SRC3 inh
COc1ccc(N(C(=O)c2ccco2)C(C(=O)NC2CCCCC2)c2cccs2)cc1OC (stereo not drawn) | 0 | 0 | 0 | 0 | 0 | 0
Oc1ccc2[nH]cc(-c3cccs3)c2c1-c1ccccc1 | 0 | - | - | - | 0 | -
O=C(CCl)N1N=C(c2cccs2)CC1c1ccco1 (stereo not drawn) | 60.1 | 0 | 0 | 0 | 0 | 0
CN1CCCCC(NC(=O)c2cccs2)C1=O (stereo not drawn) | 0 | - | - | - | 0 | -
O=[N+]([O-])c1cc(O)c2ncccc2c1 | 0 | - | 67.2 | - | 0 | -
COc1cccc(/C=C2/SC(=S)N(CCCC(=O)Nc3ccc(O)cc3)C2=O)c1 | 52.5 | 0 | 0 | 0 | 0 | 0
O=C(NC1CCCCC1)C(c1cccnc1)N(C(=O)CCl)c1ccccc1Cl (stereo not drawn) | 58.7 | 0 | 0 | 0 | 0 | 0
Cn1c2c(c(=O)[nH]c1=O)C(c1cccc(O)c1)C1=C(N2)c2ccccc2C1=O (stereo not drawn) | 0 | 0 | 55.6 | 0 | 0 | 0
COc1ccc(-c2cc(NC(=O)Cc3c(C)[nH]c4ccccc34)ccc2Nc2cccnc2)cc1OC | 0 | - | - | - | 0 | -
CCCCCCC(=O)NC1CCCCN(C)C1=O (stereo not drawn) | 0 | - | - | - | 0 | -
O=C(NN=Cc1ccccc1O)C(=O)Nc1ccc(F)cc1 | 0 | - | - | - | 0 | -
CC(C)c1c(C(=O)N/N=C/c2ccc3c(c2)OCO3)nnn1-c1nonc1N | 0 | 0 | 0 | 0 | 0 | 0
O=c1cc(C(Cl)(Cl)Cl)oc2c1ccc1ccccc12 | 0 | 0 | 65 | 0 | 0 | 0
COc1cc(/C=N/NC(=O)c2ccc(COc3cc(C)ccc3C(C)C)cc2)cc(OC)c1O | 62 | 0 | 0 | 0 | 0 | 0
O=S1(=O)CC2c3ccc(F)cc3CN2CN1C1CCCC1 (stereo not drawn) | 0 | - | - | - | 0 | -
O=C(N/N=C/c1ccccn1)c1cc(-c2ccc(Br)cc2)nc2ccccc12 | 0 | 0 | 72 | 0 | 0 | 0
Cc1cc(=O)oc2cc(OCC3CC(c4ccc(Cl)cc4)=NO3)ccc12 (stereo not drawn) | 0 | 0 | 0 | 0 | 0 | 0
NC(=S)NN=Cc1nccc2c(N)cccc12 | 0 | 0 | - | 74 | 0 | 62
CC(C)c1ccc(Oc2cccc3c2S(=O)(=O)N([C@H](C)c2ccccc2)C[C@@H](COCc2ccccc2)O3)cc1 | 0 | - | - | - | 0 | -
C=C1C(=O)OC2CC1C(O)CC(C)=CCCC(C)=CC(O)CC2C (stereo not drawn) | 0 | 0 | 0 | 0 | 46.6 | 0
COc1cccc(NC(=O)NC2CCCCN(Cc3ccccc3C)C2=O)c1 (stereo not drawn) | 0 | - | - | - | 0 | -
Cc1c(N=Nc2c(-c3ccc([N+](=O)[O-])cc3)[nH]n(C(N)=S)c2=O)cccc1[N+](=O)[O-] | 0 | 0 | 68 | 0 | 0 | 0
Cc1cc([N+](=O)[O-])nn1CCCC(=O)Nc1ccc(Cl)cc1Cl | 0 | 0 | 0 | 62 | 0 | 0
Cc1[nH]n(-c2ccccc2)c(=O)c1/C=N/Nc1nncc(-c2ccccc2)n1 | 0 | 0 | 85 | 0 | 0 | 0
O=C1NC(Cc2cnc[nH]2)C(=O)N2CCCC12 (stereo not drawn) | 0 | - | - | - | 0 | -
C#CC(=O)N(c1cc(OC)ccc1OC)C(C(=O)NC1CCCC1)c1cccs1 (stereo not drawn) | - | 0 | 86 | 0 | - | 0
Cc1cc(C)nc(NC(=S)N2CCN(c3ccc(Cl)c(Cl)c3)CC2)c1 | - | - | - | - | 0 | -
C=CC[N+]1(CC#Cc2ccccc2)CCCC1 | 0 | 0 | 0 | 0 | 0 | 0
